Inconclusive results are not listed. Entries that show only a call come without a potency. Activity calls are given as the source filed them. Calls come from the whole dose curve.
Potency is the fitted concentration of half-maximal effect.

This assay is described as follows: qHTS assay for small molecule disruptors of the mitochondrial membrane potential - 5 hr assay (AID 651755). Note: nearly all actives have a fitted effect of over 40% in size. As to conditions: JC-1-type ratio dye; series mostly up to 92.2 µM. The text has this: National Center for Advancing Translational Sciences [NCATS]
NIH Chemical Genomics Center [NCGC]
National Institutes of Environmental Health Sciences [NIEHS]
National Toxicology Program [NTP]
Mitochondrial membrane potential (MMP), one of the parameters for mitochondrial function, is generated by mitochondrial electron transport chain that creates an electrochemical gradient by a series of redox reactions. This gradient drives the synthesis of ATP, a crucial molecule for various cellular processes. Measuring MMP in living cells is commonly used to assess the effect of chemicals on mitochondrial function. […] The dye accumulates in the mitochondria of healthy cells as aggregates, with red fluorescence. The mitochondrial potential collapses and the dye can no longer accumulate in the mitochondria and remains in the cytoplasm in monomers, with green fluorescence.
2,000 HepG2 cells in 5 uL/well were dispensed into black, clear-bottom 1536-well plates using a Multidrop Combi (Thermo Scientific) dispenser. The assay plates were incubated overnight at 37C to allow cells to attach to the wells, followed by the transfer of 23 nL compound or DMSO vehicle by a pin tool (Kalypsys). The plates were incubated for 5 hr at 37C and 5% CO2, followed by the addition of 5 uL of 2X Mito-MPS dye (BD Biosciences) into each well using Flying Reagent Dispenser (Aurora Discovery) and then following 30 min incubation at 37C. Fluorescence intensity (490nm excitation and 535nm emission for monomers; and 540nm excitation and 590nm emissions for aggregates) was measured using an Envision plate reader.
`CC(=O)Nc1ccc(C(=O)CCl)cc1`: the Potency entry is “inactive”.
On to `c1cc(OCC2CO2)cc(OCC2CO2)c1` (configuration not stated), for which the Potency entry is “inactive”.
With `Oc1ccc2cc(SSc3ccc4cc(O)ccc4c3)ccc2c1` the figure was 42.2 µM (active); with `O=C=Nc1ccc(Cc2ccc(N=C=O)cc2)cc1`, “inactive”; with `O=[N+]([O-])c1cc([N+](=O)[O-])c2ccc(S(=O)(=O)O)cc2c1O`, “inactive”.
On to `CN1[C@H]2CC(OC(=O)[C@H](CO)c3ccccc3)C[C@H]1[C@H]1O[C@H]12` (some centres not stated), for which the Potency entry is “inactive”.
Regarding `ClC1=C(Cl)C(Cl)(Cl)C(Cl)=C1Cl`, the Potency entry is “inactive”.
The same measure for `CCC(C)Nc1ccc(NC(C)CC)cc1` (configuration not stated): 59.6 µM (active); for `C=CC(=O)OCCOCCOC(=O)C=C`: “inactive”.
Take `Nc1ccc2cc3ccccc3cc2c1`: the Potency is 3.76 µM (active).
With `Cc1cccc(O)c1C` the entry was “inactive”; with `C/C=C1\C(=O)C[C@H]2[C@@H]3CCC4=CC(=O)CC[C@]4(C)[C@H]3CC[C@]12C`, “inactive”.
As to `CC/C(=C(\c1ccccc1)c1ccc(OCCN(C)C)cc1)c1ccc(O)cc1`, the Potency result was “inactive”.
Consider `c1ccc2c(c1)-c1cccc3c1c-2cc1ccccc13`, for which the Potency entry was “inactive”.
The same measure for `O=C(/C=C/c1ccc(O)c(O)c1)OC1C[C@](O)(C(=O)O)C[C@@H](O)[C@H]1O` (some centres not stated): “inactive”; for `CCCCCCCC[N+](CCCCCCCC)(CCCCCCCC)CCCCCCCC`: 2.66 µM (active); for `CCCCCC/C(C=O)=C\c1ccccc1`: “inactive”.
With `O=C1OC(O)C(C(Cl)Cl)=C1Cl` (configuration not stated) the entry was “inactive”; with `CO[C@H]1/C=C/O[C@@]2(C)Oc3c(C)c(O)c4c(O)c(c5c(c4c3C2=O)NC2(CCN(CC(C)C)CC2)N=5)=NC(=O)/C(C)=C\C=C\[C@H](C)[C@H](O)[C@@H](C)[C@@H](O)[C@@H](C)[C@H](OC(C)=O)[C@@H]1C`, “inactive”; with `C=C(C)c1ccccc1`, “inactive”.
As to `Cc1cc(O)c(C(C)(C)C)cc1Sc1cc(C(C)(C)C)c(O)cc1C`, the Potency is 16.8 µM (active).
The same measure for `O=Cc1ccc(Cl)c(Cl)c1`: “inactive”.

The record behind these values is PubChem BioAssay (NCATS).
